# From PubChem BioAssay AID641 (Vanderbilt High Throughput Screening Facility, 2007)
# Among all 58,000 compounds or so, about 3,400 (5.9%) were called active. This is one part of a sample in which actives are shown more often than they occur.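 How the source made its calls: active means luminescence count or its row- and column-corrected plate score outside the 99.7% band of the plate's sample wells, on either side; inactive means the rest.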 Where a SMILES comes first, the peptide text is derived from it. The star is where a group is joined. Bz = O=C(c1ccccc1)*
# Target: D(1A) dopamine receptor (Homo sapiens) (UniProt P21728)
# Assay: D1 CRE-luciferase signal change, two-sided – cell-based, HEK293 D1, dopamine EC30, D1 allosteric modulator project, primary screen (AID 641)
# Conditions: dopamine EC30 potentiation, at 10 µM, actives deviate in either direction
# D(1A) dopamine receptor (Homo sapiens), sequence (P21728 whole entry, looked up): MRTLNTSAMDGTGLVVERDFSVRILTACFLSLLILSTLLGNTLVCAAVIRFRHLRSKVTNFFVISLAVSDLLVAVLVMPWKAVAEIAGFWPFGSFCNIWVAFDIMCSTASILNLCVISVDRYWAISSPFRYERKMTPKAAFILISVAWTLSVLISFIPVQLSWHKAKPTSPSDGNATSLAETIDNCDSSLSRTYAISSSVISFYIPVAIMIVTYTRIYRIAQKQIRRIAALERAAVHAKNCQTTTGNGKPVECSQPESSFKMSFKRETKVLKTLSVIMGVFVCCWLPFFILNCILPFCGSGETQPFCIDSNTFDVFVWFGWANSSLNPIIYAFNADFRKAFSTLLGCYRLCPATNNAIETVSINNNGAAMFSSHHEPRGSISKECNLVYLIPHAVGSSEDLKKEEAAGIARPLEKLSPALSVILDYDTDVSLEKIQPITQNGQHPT
row,Compound,B-score
1,COc1ccc(-c2nnn(Cc3nc(N)nc(N4CCCCC4)n3)n2)cc1,5 (active)
2,COc1cccc(CNC(=O)C2CCN(S(=O)(=O)c3cccc4cccnc34)CC2)c1,0.421 (inactive)
3,COc1ccc(OCC(=O)N2CCOCC2)cc1,0.809 (inactive)
4,Cc1cc(=O)n2nc(N3CCCC3C(=O)NCCCN3CC(C)CC(C)C3)sc2n1 (configuration not stated),-0.000281 (inactive)
5,O=C(O)c1cc(S(=O)(=O)N2CCCCCC2)c(Cl)cc1Cl,-0.949 (inactive)
6,O=C(c1ccco1)N(Cc1nc2ccccc2c(=O)[nH]1)C1CCCC1,-0.0551 (inactive)
7,COC(=O)c1oc2ccc(Br)cc2c1NC(C)=O,0.0355 (inactive)
8,c1ccc(CSc2nnc(-c3ccco3)c(-c3ccco3)n2)cc1,0.706 (inactive)
9,CCCCSc1nc2c(c(=O)n1CC)SC(C)C2 (configuration not stated),9.06 (active)
10,CC(=O)c1cccc(NC(=O)c2ccncc2)c1,-0.215 (inactive)
11,c1ccc2[nH]c(-c3nc4ccccc4[nH]3)nc2c1,-2.93 (active)
12,O=C(CCC(=O)OCC(F)(F)C(F)F)NCc1ccccc1,0.31 (inactive)
13,FC(F)Oc1ccccc1C1CC(c2ccc(Br)s2)Nc2ncnn21 (configuration not stated),0.0618 (inactive)
14,COC(=O)c1cnn2c(C(F)(F)F)cc(-c3ccco3)nc12,1.18 (inactive)
15,Cc1nc2cc(-c3ccc(F)cc3)nn2c(N2CCOCC2)c1C,3.86 (inactive)
16,COc1nc(OC)nc(N(C)CCO)n1,0.849 (inactive)
17,Cc1nnc(SCC(=O)NCCOc2ccc(Cl)cc2)n1-c1ccccc1,0.122 (inactive)
18,O=C(Cn1cnc2c(nnn2Cc2ccc(F)cc2)c1=O)NCc1ccc2c(c1)OCO2,-1.24 (inactive)
19,COc1ccc(-n2nnc3c(=O)n(CC(=O)OCc4ccccc4)cnc32)cc1,-0.218 (inactive)
20,CCCNS(=O)(=O)c1ccc2c(c1)CCCN2C(C)=O,-1.43 (inactive)
21,CCn1cc(C(=O)N2CCN(Cc3ccc4c(c3)OCO4)CC2)c2cc(OC)c(OC)cc2c1=O,-1.2 (inactive)
22,Cn1c(=O)c2c(nc(CN3CCOCC3)n2Cc2ccccc2)n(C)c1=O,-0.887 (inactive)
23,Cc1nc(N2CCN(c3ncccn3)CC2)c2oc3ccccc3c2n1,3.11 (inactive)
24,CC1(C)CN=C(N2CCN(c3ncnc4sc5c(c34)CCCC5)CC2)S1,-0.977 (inactive)
25,COc1ccc(C2SCCN2S(=O)(=O)c2ccccc2)cc1OC (configuration not stated),0.2 (inactive)

row,Compound,B-score
1,CCC(=O)N1CCc2cc(S(=O)(=O)NC(C(=O)N3CCc4ccccc4C3)C(C)C)ccc21 (configuration not stated),1.68 (inactive)
2,O=C(NC(Cc1ccccc1)C(=O)N1CCCC1C(=O)O)c1ccccc1 (stereo not drawn) (Bz-Phe-Pro-OH; configuration not given here),0.682 (inactive)
3,CCCC(C)n1[nH]c(=O)c2c(C)cc(C)nc21 (configuration not stated),1.59 (inactive)
4,O=C1CCCC2=C1C(c1cccs1)n1nc(SCc3ccccc3)nc1N2 (configuration not stated),0.252 (inactive)
5,COC(=O)CSC1=C(C#N)C(c2ccccc2OC)C(C(=O)OC)C(=O)N1 (configuration not stated),0.897 (inactive)
6,Cc1ccc(CNC(=O)CCCNC(=O)c2ccc(Cl)cc2)n1C,-1.3 (inactive)
7,CCOc1cc(-c2noc(CCC(=O)N3CCOCC3)n2)ccc1OC,13.7 (active)
8,COc1cccc(NC(=O)Nc2nnc(N3CCCCC3C)s2)c1 (configuration not stated),-0.931 (inactive)
9,COc1cccc(N2C(=O)C3CCCN3C2c2ccc(F)cc2)c1 (configuration not stated),0.0389 (inactive)
10,CCOC(=O)N1CCC(NC(=O)c2cnn3ccccc23)CC1,0.314 (inactive)
11,c1ccc(-c2cc(-c3nnc4sc(-c5ccccn5)nn34)[nH]n2)cc1,-0.359 (inactive)
12,Cn1cc(S(=O)(=O)N2CCC(Cc3ccccc3)CC2)c(=O)n(C)c1=O,0.229 (inactive)
13,COc1ccc(S(=O)(=O)N2CCCCC2)cc1Br,-1.56 (inactive)
14,Cn1c(-c2ccco2)nc2cc3ccccc3cc21,-4.84 (active)
15,COc1ccc(OC)c(S(=O)(=O)Nc2ccccc2F)c1,0.662 (inactive)
16,COc1ccc(C(=O)c2oc3ccc(Br)cc3c2NC(C)=O)cc1,-0.206 (inactive)
17,COC(=O)COc1ccc2oc(=O)cc(C)c2c1,0.00198 (inactive)
18,O=C1c2cccc3cccc(c23)N1CN1CCN(c2ccccn2)CC1,-2.84 (inactive)
19,CC(C)(C)Oc1ncc(Br)c(OC(C)(C)C)n1,0.0357 (inactive)
20,O=C(O)C1CC(=O)N(Cc2cccnc2)C1 (configuration not stated),-0.0843 (inactive)
21,O=C(C1CCN(S(=O)(=O)c2cccs2)CC1)N1CCCCCC1,-0.0225 (inactive)
22,Cc1ccc(-c2noc(CCC(N)=O)n2)cc1,-0.953 (inactive)
23,CCOc1cccc(-c2nnc3sc(COc4ccc(OC)cc4)nn23)c1,-0.0728 (inactive)
24,CN(C)Cc1c(O)ccc2occ(C(O)c3ccccc3)c12 (configuration not stated),0 (inactive)
25,CCCCn1nc(C(=O)N2CCc3ccccc32)c2ccccc2c1=O,0.35 (inactive)

row,Compound,B-score
1,COc1ccc(Nc2oc(-c3ccccc3Cl)nc2C#N)cc1,6.96 (active)
2,N#Cc1c(N)sc2c1CCN(C(=O)OCc1ccccc1)C2,5.84 (active)
3,CC1=C2C(=O)OC(c3ccoc3)C2(C)CCC1 (configuration not stated),-0.874 (inactive)
4,Cc1cccn2c(=O)c3cc(C(=O)NCc4ccccn4)n(C)c3nc12,0.762 (inactive)
5,CCOc1ccccc1Oc1cn[nH]c1-c1ccc(OC)cc1O,-0.51 (inactive)
6,CC(C)(CNCC(O)c1ccccc1)N1CCOCC1 (configuration not stated),0.153 (inactive)
7,FC(F)(F)c1cc(-c2ccco2)nc(N2CCOCC2)n1,17 (active)
8,Cc1c(CN2CCC(C)CC2)c(=O)n(-c2ccccc2)n1C,0.319 (inactive)
9,COc1ccc(-n2nnc3c(=O)n(CC(=O)N4CCC(Cc5ccccc5)CC4)cnc32)cc1,-0.0249 (inactive)
10,COc1ccc(C(=O)Nc2ccc3c(c2)OCO3)cc1OC,1.31 (inactive)
11,COc1ccc(-n2ncc3c(N4CCCc5ccccc54)ncnc32)cc1,0.526 (inactive)
12,CCc1nc(Nc2ccc3nccnc3c2)c2oc3ccccc3c2n1,-1.78 (inactive)
13,Cc1ccc(OCc2nc(C#N)c(N3CCCC3)o2)cc1,2.17 (inactive)
14,Cc1cc(C)c(S(=O)(=O)NCCCN2CCOCC2)cc1Br,0.0527 (inactive)
15,CC(Nc1nc(N2CCCC2)nc2ccccc12)c1ccccc1 (configuration not stated),-4.18 (active)
16,CC(=O)N1CCc2cc(S(=O)(=O)Nc3ccccc3N3CCN(C)CC3)ccc21,-0.699 (inactive)
17,COc1cccc(C2/C(=C(/O)c3ccncc3)C(=O)C(=O)N2CCCN(C)C)c1 (configuration not stated),-3.02 (active)
18,COc1ccc(CCNC(=O)CCn2c(=O)oc3ccccc32)cc1OC,6.86 (active)
19,Brc1cccc(-c2nnc3n2CCC3)c1,0.138 (inactive)
20,CCOc1ccc(Cn2nnc(C(=O)NCc3ccccc3)c2N)cc1,0.835 (inactive)
21,O=C(c1ccc2c(c1)OCCO2)C1CCN(S(=O)(=O)c2cccc(F)c2)CC1,0.0652 (inactive)
22,Cc1cc(C)n(-c2ccc(Cl)c(C(=O)O)n2)n1,-0.569 (inactive)
23,C=CCn1c(N)c(S(=O)(=O)c2cccs2)c2nc3ccccc3nc21,-0.811 (inactive)
24,Cc1ccc(S(=O)(=O)c2c(N)n(C)c3nc4ccccc4nc23)cc1,8.84 (active)
25,O=C(C1=C(O)C(=O)N(c2ncccn2)C1c1cccs1)c1ccco1 (configuration not stated),-0.746 (inactive)

row,Compound,B-score
1,COc1ccc(CCNC(=O)c2cc3sccc3n2C)cc1OC,4.1 (active)
2,CCCSc1nc2c(c(=O)n(C)c(=O)n2C)n1Cc1ccc(C)cc1,1.94 (inactive)
3,O=C(CCCCn1c(=O)[nH]c2ccccc2c1=O)NCc1ccc2c(c1)OCO2,0.766 (inactive)
4,CCN(CC)CCN1C(=O)C(=O)/C(=C(/O)c2ccccc2)C1c1ccccc1F (configuration not stated),0.045 (inactive)
5,COc1ccc(N=Cc2c(O)[nH]c3ccccc23)cc1OC,-2.18 (active)
6,CCOC(=O)[C@H]1CCC[C@@H](NS(=O)(=O)c2ccc(NC(C)=O)cc2)C1,-0.0967 (inactive)
7,CCn1c(SCCC(C)C)nnc1-c1c[nH]c2ccccc12,-1.04 (inactive)
8,N#Cc1c2c(c(N3CCN(CCO)CC3)n3c1nc1ccccc13)CCCC2,4.34 (active)
9,O=C(CSc1nnc(-c2cccs2)n1Cc1ccco1)c1ccc2c(c1)OCO2,-1.01 (inactive)
10,Cc1ccc(-c2noc(CSc3nnnn3-c3ccccc3)n2)cc1,0.0126 (inactive)
11,CC(=O)Nc1ccc(S(=O)(=O)N2CCC(N(C)CCC(C)C)CC2)cc1,-0.0927 (inactive)
12,CCOC(=O)CN1C(=O)C(O)(CC(=O)c2ccccn2)c2ccccc21 (configuration not stated),-0.341 (inactive)
13,Cc1nn(-c2ccccc2)c2c1C(=O)NC(=O)C(C)(C)C2,20.5 (active)
14,O=C(Nc1cccnc1)c1ccc2c(c1)OCO2,-0.0115 (inactive)
15,O=C(Cn1cnc2c(cnn2-c2ccc(F)cc2)c1=O)NCCc1ccccc1,-0.343 (inactive)
16,c1ccc(-c2nnc3n2NC(c2ccc4c(c2)OCO4)S3)cc1 (configuration not stated),7.49 (active)
17,CCc1ccccc1NC(=O)c1cccs1,-0.318 (inactive)
18,O=C(c1cccc(C(=O)N2CCc3ccccc32)n1)N1CCc2ccccc21,0.928 (inactive)
19,COC(=O)[C@H](C(C)C)n1c(C)c(C(C)=O)c(C(C)=O)c1C,4.12 (active)
20,CC(C)(C)c1nc(NCC2CCCO2)c2nnn(Cc3ccccc3)c2n1 (configuration not stated),0.157 (inactive)
21,COc1cc(-c2nn3c(-c4cccc(C)c4)nnc3s2)cc(OC)c1OC,5.22 (active)
22,CCOc1ccc(NC(=O)Nc2cc(C)on2)cc1,-0.142 (inactive)
